Assay results as given in PubChem BioAssay AID720504 (National Center for Advancing Translational Sciences (NCATS), 2013).
Out of some 360,000 compounds screened, about 10,000 (2.8%) were called active. About 4% were inconclusive and are not listed. Only a selection was taken, and actives are over-represented in it overall. A number with no mark means an inactive call. Calls follow the shape of the dose curve; as a rule, active = well fitted inhibition curve with a large enough effect; inconclusive = small, poorly fitted or top-dose-only effect; inactive = flat fitted curve, though single readings scatter.

Target: Serine/threonine-protein kinase PLK1 (Homo sapiens) (UniProt P53350)
Sequence (P53350 whole entry, looked up, the tested form may be a part): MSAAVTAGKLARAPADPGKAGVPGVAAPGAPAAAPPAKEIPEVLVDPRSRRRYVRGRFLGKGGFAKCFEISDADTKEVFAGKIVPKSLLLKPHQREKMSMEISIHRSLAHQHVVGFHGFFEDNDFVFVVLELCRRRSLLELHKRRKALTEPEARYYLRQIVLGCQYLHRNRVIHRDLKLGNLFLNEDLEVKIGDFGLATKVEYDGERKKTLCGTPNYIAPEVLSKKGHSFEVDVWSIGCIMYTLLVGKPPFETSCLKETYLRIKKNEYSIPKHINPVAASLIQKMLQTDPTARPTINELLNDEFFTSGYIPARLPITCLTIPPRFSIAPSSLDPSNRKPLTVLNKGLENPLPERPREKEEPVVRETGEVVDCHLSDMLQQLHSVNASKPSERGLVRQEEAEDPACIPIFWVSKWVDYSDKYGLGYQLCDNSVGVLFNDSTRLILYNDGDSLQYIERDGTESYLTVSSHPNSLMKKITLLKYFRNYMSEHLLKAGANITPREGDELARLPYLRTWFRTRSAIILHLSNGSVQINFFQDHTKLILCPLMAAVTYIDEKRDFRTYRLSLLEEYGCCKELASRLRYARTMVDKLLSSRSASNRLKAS
Test: qHTS for Inhibitors of PLK1-PDB (polo-like kinase 1 - polo-box domain): Primary Screen; also: nearly all actives have a fitted effect of over 65% in size; as to max response, negative = inhibition: series mostly up to about 57 µM
Conditions: Plk1 PBD binding of FITC phosphopeptide, fluorescence polarization
% is scaled to controls: 0 for no effect and ±100 for the full control effect; potency is read from the fitted curve at half-maximal effect.

Structure (SMILES) | max response, negative = inhibition [%] | Potency
Cc1c(C)c2cc3c4c(oc3c(C)c2oc1=O)CCCC4 | -0.836 | 
CCOC(=O)N1CCN(C(c2cccnc2)c2ccc3cccnc3c2O)CC1 (stereo not drawn) |  | 5.97 µM (active)
S=c1[nH]nc(-c2cccs2)n1/N=C/c1cn(-c2ccccc2)nc1-c1ccc(Cl)cc1 | -14.4 | 
CCOC(=O)N1CCN(CC(=O)c2c(C)[nH]c3ccccc23)CC1 |  | 3.77 µM (active)
COCCCNc1ccn2nc(-c3ccc(CC(C)C)cc3)cc2n1 | -1.25 | 
CCCCNC(=O)c1nc(C2CCN(S(=O)(=O)c3ccc(F)c(F)c3)CC2)oc1-c1cccc(C(F)(F)F)c1 | -2.64 | 
CCCc1ccc(C(O)c2ncc(-c3cccc(OC)c3)[nH]2)cc1 (stereo not drawn) | -2.5 | 
N#CCCC(C#N)(c1cccnc1)N1CCOCC1 (stereo not drawn) | -8.09 | 
CCn1c(=S)sc2c(=O)n(CC(=O)Nc3ccc(OC)cc3)c(C)nc21 |  | 33.6 µM (active)
COc1ccc(-c2cc(C(=O)NC(Cc3c[nH]c4ccccc34)C(=O)O)c(C)o2)cc1OC (stereo not drawn) |  | 13.4 µM (active)
CCOC(=O)N1CCN(S(=O)(=O)c2ccc(-n3cnnn3)cc2)CC1 | -22.3 | 
N#Cc1c(-c2cccs2)nc(SCC(=O)c2ccc(Br)cc2)[nH]c1=O |  | 26.7 µM (active)
Nc1nnc(SCC(=O)Nc2ccc3nc(SCC(=O)Nc4ccccc4)sc3c2)s1 | 2.76 | 
Cc1noc(C)c1S(=O)(=O)N(C)C[C@H]1OCCCC[C@@H](C)Oc2ccc(NC(=O)CCCN(C)C)cc2C(=O)N([C@H](C)CO)C[C@@H]1C | -12.6 | 
CCCCN(C=O)c1c(CC)nc2c(OCCC3CCCCC3)cccn12 | -1.3 | 
Cc1cc2c3ccccc3[nH]c(=O)n2n1 | -0.899 | 
COc1ccc(CCNC(=O)COC(=O)c2cc(=O)c3ccccc3o2)cc1 | -2.93 | 
CC1CCN(C(=S)c2ccc(-c3ccc(Cl)cc3Cl)o2)CC1 |  | 21.2 µM (active)
O=S1(=O)CC(N2CCN(CCO)CC2)CN1Cc1cn(Cc2ccc(Cl)cc2)nn1 (stereo not drawn) | -4.51 | 
CSc1ccccc1NC(=O)CN(C)CC(=O)Nc1ccc(Cl)cc1[N+](=O)[O-] | -4.66 | 
O=C(CNC(=O)c1ccccc1)Oc1ccc([N+](=O)[O-])cc1 |  | 5.32 µM (active)
COc1ccccc1-n1c(SCC(=O)O)nc2sc3c(c2c1=O)CCC3 | -11.7 | 
C=CCOc1cccc(C2C(C(=O)c3ccc(C)o3)=C(O)C(=O)N2CCN2CCOCC2)c1 (stereo not drawn) | -19.4 | 
COc1ccc(C2CC(c3cccs3)=NN2C(=O)CSc2nncs2)cc1OC (stereo not drawn) | -11.3 | 
C[N+](C)(C)CCNC(=O)c1c[nH]c2ccccc12 | -0.504 | 
CC(C)(C)C(=O)c1cnc(Nc2ccccc2)s1 | -4.38 | 
Nc1ncnc2c1ncn2[C@@H]1O[C@H](C(=O)NS(=O)(=O)c2c(Cl)nc3sccn23)[C@@H](O)[C@H]1O | -12.2 | 

Structure (SMILES) | max response, negative = inhibition [%] | Potency
O=C(N/N=C\c1cccc(Br)c1)c1ccccc1-n1cccc1 | -3.78 | 
CCn1c(SC)nc(O)c(C(c2ccc(OC)c(O)c2)c2c(O)nc(SC)n(CC)c2=O)c1=O |  | 16.8 µM (active)
CN(Cc1ccccc1F)c1cc2c(c3c1ccn3C)C1CCC2O1 (stereo not drawn) | -4.37 | 
Cc1csc(NC(=O)c2ccc(-c3ccc(Cl)cc3Cl)o2)n1 | -15 | 
CSC1=NN(c2ccccc2)CN(c2ccccc2)N1C | 3.5 | 
CN1OC[C@@H]2CN(S(=O)(=O)c3cccc(C(F)(F)F)c3)[C@H](c3ccc(-c4cc5ccccc5o4)cc3)C[C@@H]21 | -19.4 | 
Cc1ccccc1C#CC1=CC(=O)CC(C)(C)C1 | -11.2 | 
CCCC/S(C)=N/S(=O)(=O)c1ccc(C)cc1 (stereo not drawn) | -5.69 | 
COc1cccc(OCC(=O)NCCS(=O)(=O)N2CCN(c3ccccc3)CC2)c1 | -0.74 | 
Cc1csc(NC(=O)C2=COCCO2)n1 | -3.95 | 
CN(CCc1ccccn1)C(=O)c1ccc(OC2CCN(Cc3ccccn3)CC2)cc1 | 5.54 | 
COC(=O)c1ccc(/C=N/N2C(C)CCCC2C)cc1 (stereo not drawn) | -11.6 | 
CC(C)(C)c1cc(C(=O)NCc2cccnc2)ccn1 | -6.13 | 
O=C(CCN1CCN(C/C=C/c2ccccc2)CC1)Nc1ccccc1Cl | -3.16 | 
N#Cc1ccccc1-n1c(N)c(C(=O)N2CCCC2)sc1=S |  | 4.23 µM (active)
O=c1[nH]c2ccccc2n2c(-c3ccccc3)nnc12 |  | 0.947 µM (active)
COc1ccc(S(=O)(=O)NC(=O)C2(C)CCN2C(=O)COc2ccc(Cl)cc2)cc1 (stereo not drawn) | -3.35 | 
NNC(=O)c1cnn(-c2ccccc2)c1C(F)(F)F | -2.55 | 
CCCCN1C(=O)C(CC(=O)NC(c2ccccc2)c2ccccc2)CC(C(=O)N2CCOCC2)=C1C (stereo not drawn) | -4.16 | 
CCCCCNC(=O)C(c1ccc(OC)cc1)n1c(=O)c(-c2ccccc2)nc2ccccc21 (stereo not drawn) | -10.5 | 
CCCCCCN1C[C@H](O)[C@@H](n2cc(C3CC3)nn2)C[C@@H]1c1ccc(Cl)cc1 | -0.475 | 
COC(=O)c1ccc(COC(=O)c2c(C)nn(Cc3ccccc3Cl)c2Cl)o1 | -10.8 | 
CCOC(=O)c1cc2cc(OC)ccc2n1C1CCN(C)CC1 | -4.75 | 
O=c1cnnc(Nc2ccccc2)[nH]1 | -9.72 | 
Cc1cc(C)n2nc(C(=O)N3CCN(Cc4ccc5c(c4)OCO5)CC3)nc2n1 | -1.06 | 
CCOc1ccc(NS(=O)(=O)c2ccc(C(=O)NCC3CCCO3)cc2)cc1 (stereo not drawn) | 1.53 | 
